PubChem BioAssay AID431 (Sanford-Burnham Center for Chemical Genomics, 2006)
Out of some 63,000 compounds screened, about 1,100 (1.7%) were called active. The list comes from a sample in which actives are over-represented; it also holds similar structures and randomly drawn compounds. Measured potencies and affinities stand elsewhere. Unmarked numbers belong to inactive results.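 The calls were made as follows: active = compounds whose percent cytotoxicity in the single-dose primary screen, scaled between solvent and toxic-drug controls, exceeds 50; inactive = the rest.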

test: cytotoxicity in KRAS-transformed pancreatic duct cells, primary screen, cell-based, fluorescence, HTS (AID 431); details: HPDE-C7K KRASV12 cells, Alamar Blue viability, 48 h; at 10 µM; active compounds read high;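 also: 0% = DMSO solvent wells and 100% = doxorubicin-treated wells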

Compound | cytotoxicity
FC(F)(F)c1cccc(CN2CCCCCC2)c1 | -5.3%
COc1ccccc1CNc1ncnc2nc[nH]c12 | 4.5%
CCOC(=O)C1=C(C)C(c2ccc(OC)cc2OC)NC(=O)N1 (centres undefined) | -21.1%
CC1Cn2c(nnc2-c2ccc(F)cc2)S1 (centres undefined) | 11.1%
Nc1cc(C(=O)N2CCCC2)cc(C(=O)N2CCCC2)c1 | 6.7%
Cn1c(=O)c2cc(S(=O)(=O)N3CCN(c4cccc(C(F)(F)F)c4)CC3)ccc2n(C)c1=O | -3.4%
CCOC(=O)c1nn(-c2ccccc2)c(=O)c(C#N)c1C | 0.8%
Cc1cc(=O)n2[nH]c(C)c(-c3ccccc3)c2n1 | -7%
CCN1CCc2c(C#N)c(N3CCCCC3)nc(NCc3ccccc3)c2C1 | 51.6% (active)
COc1cccc(C2/C(=C(\O)c3c(C)nc4c(C)cccn34)C(=O)C(=O)N2CCCN(C)C)c1OC (centres undefined) | -1.4%
COc1cc(C2CC(=O)c3cnc(NC(=O)COc4ccccc4)nc3C2)cc(OC)c1OC (centres undefined) | -19.4%
COc1ccc(/C=N/n2cnnc2SCc2ccccc2)cc1 | 5.9%
COc1ccc(Cl)cc1NC(=O)c1cccnc1 | -1.6%
CC1Cc2cc(-c3csc(NC(=O)Cc4cccs4)n3)ccc2N1S(C)(=O)=O (centres undefined) | 61.4% (active)
Cc1cccn2c(=O)c3cc(C(=O)N4c5ccccc5CC4C)n(C)c3nc12 (centres undefined) | 77.7% (active)
Cc1cc(-c2[nH]nc3c2C(c2ccsc2)C(C#N)=C(N)O3)c(C)s1 (centres undefined) | -9.2%
COc1ccc(OC)c(C(O)c2coc3ccc(O)c(CN4CCOCC4)c23)c1 (centres undefined) | 5.9%
O=c1c2c3nc4ccccc4nc3n(/N=C/c3ccco3)c2ncn1CCC1=CCCCC1 | 30%
COC(=O)C1CCN(Cc2cc(=O)oc3cc(OC)ccc23)CC1 | -31.4%
Oc1ccccc1-c1nc(N2CCN(Cc3ccccc3)CC2)c2ccccc2n1 | 13%
CCOC(=O)Cn1c(C)c(C#N)c2ccccc21 | 8.1%
COc1cccc2c1C(=O)c1c(O)c3c(c(O)c1C2=O)C[C@@](O)(C(C)=O)C[C@@H]3O[C@H]1C[C@H](N)[C@H](O)[C@H](C)O1 | 106% (active)
CC(=O)OCCOc1nc(N(C)C)nc(N(C)C)n1 | -13.1%
c1ccc(C2=Nn3c(nnc3-c3n[nH]c4c3CCC4)SC2)cc1 | 10.4%
CCCCCCOC(=O)C(C#N)c1nc2ccccc2nc1N1CCCCC1 (centres undefined) | -16.1%
CCOC(=O)N1CCC(NC(=O)c2csc3c2CCCC3)CC1 | -1.5%

Compound | cytotoxicity
O=C(Nc1ccncc1)c1ccc2c(c1)OCCO2 | -6.9%
CCN1C(=O)c2cccc3c(NC(=O)c4ccc5c(c4)OCCO5)ccc1c23 | 95.1% (active)
CCn1c(SCC(=O)c2cc(OC)ccc2OC)nnc1C1CC1 | 4.1%
N=c1n(CCN2CCCC2)c2ccccc2n1CC(O)c1ccco1 (centres undefined) | -3.9%
CCCCn1c(SCC(=O)Nc2cc(C)on2)nc2ccsc2c1=O | -1.8%
COC(=O)c1c(NC(C)=O)sc2c1CCCC2 | 3.4%
CCOC(=O)C1=C(C)NC2=C(C(=O)c3ccccc32)C1c1cccnc1 (centres undefined) | 12.3%
C=CCn1c(N)c(C(=O)OC(C)(C)C)c2nc3ccccc3nc21 | 62.9% (active)
O=c1c2ccccc2c(/C=N/c2ncn[nH]2)c(O)n1Cc1ccccc1 | 17.3%
CCOC(=O)C1=C(C)OC(N)=C(C#N)C1c1ccc(OC)c(C)c1OC (centres undefined) | 2.9%
O=C(CSCc1ccco1)c1cccs1 | -15.8%
CC1(N2CCCCC2)CC2(O)C(=[N+]1[O-])CCC/C2=N\O (centres undefined) | 15.9%
c1ccc2c(c1)oc1c(NCCN3CCOCC3)ncnc12 | -2.7%
CCOC(=O)C1CCN(C(=O)C2CC(=O)N(c3ccc(C)cc3)C2)CC1 (centres undefined) | -13.4%
CC(C)c1nc(SCc2c(F)cccc2Cl)c2c(=O)n(C)c(=O)n(C)c2n1 | 70.4% (active)
CCCCCCCC(=O)OCC(=O)[C@@]1(O)CC[C@H]2[C@@H]3CCC4=CC(=O)CC[C@]4(C)[C@H]3[C@@H](O)C[C@@]21C | -2.2%
CCOC(=O)c1c(N)sc(C(=O)Nc2ccc3c(c2)OCO3)c1C | 19.8%
CCOC(=O)c1ccc(NC(=O)CCc2nc(-c3cccc(C)c3)no2)cc1 | 1%
CN(C)CCOc1nc(-c2ccccc2)nc2c1oc1ccccc12 | 56.8% (active)
O=C(Nc1ccc(Cl)cc1)N1CCN(c2ccc3nnc(-c4ccc(F)cc4)n3n2)CC1 | 58.7% (active)
COc1ccc(N(CC(=O)Nc2ccc(C)cn2)S(=O)(=O)c2c(C)noc2C)cc1 | -11.9%
CCn1cc(C(=O)NCCCN(C)C)c(=O)c2cc(F)c(N3CCN(C)CC3)cc21 | -0.3%
O=C(CCOc1ccccc1)OCC(=O)c1cc2ccccc2o1 | -20.1%
Cc1cnc(NC(=O)CSc2ncc(-c3ccccc3)n2Cc2ccco2)s1 | -4.7%
CN=CC1=C(O)c2ccccc2C1=O | -1.7%
CCn1c(=NC(=O)CSC(C)=O)sc2cc(F)ccc21 | -9.8%

Compound | cytotoxicity
CCCCS(=O)(=O)/C=C\C1C2C=CC(C2)C1S(=O)(=O)CCCC (centres undefined) | -2.6%
C=C(C)COc1ccc(-c2nc(N)ncc2Oc2ccccc2OC)c(O)c1 | -4.5%
O=C(CSc1ncnc2ccccc12)N1CCCC1 | -10.1%
Cn1c(=O)c2c(nc(NCCCN3CCOCC3)n2Cc2ccc(Cl)c(Cl)c2)n(C)c1=O | -1.2%
c1ccc(CSc2nnc(-c3cccs3)n2Cc2ccco2)cc1 | -21.5%
N#Cc1c(N)nc2c(c1N)CC(=O)N2c1ccccc1-c1ccccc1 | 5.8%
O=C(NC1CC2CCCC(C1)N2C1CC1)NC12CC3CC(CC(C3)C1)C2 (centres undefined) | 5.1%
CN(C(=O)c1ccc2c(=O)n3c(nc2c1)CCCCC3)c1ccccc1 | -5.5%
O=C(Nc1ccc2oc(-c3cccnc3)nc2c1)c1cccnc1 | 3.2%
COc1cccc(-c2nn(-c3ccccc3)cc2CO)c1 | 7.7%
COc1ccccc1NC(=O)N1CCN(c2ccccc2F)CC1 | 8%
Cc1nc(SCc2c(F)cccc2Cl)c2c(=O)n(C)c(=O)n(C)c2n1 | -12.8%
c1ccc(Cn2c(SCc3nc4ccccc4s3)nnc2-c2ccco2)cc1 | 8.5%
COc1ccccc1Oc1nc2c(c(=O)n(Cc3ccccc3F)c(=O)n2C)n1C | 18.8%
CCOC(=O)c1c(N)sc2c(OC)c(Br)ccc12 | 58.8% (active)
Oc1ccccc1-c1cc(-c2ccc3c(c2)OCCO3)n[nH]1 | 16.4%
CCOc1ccc(OCC)c(NC(=O)CSc2nc3ccccc3c(=O)n2C)c1 | 16.7%
CN1CCN(c2nc(N3CCN(CCO)CC3)nc3ccccc23)CC1 | 8.2%
C/C(Cl)=C/Cn1c(NCCN(C)C)nc2c1c(=O)n(C)c(=O)n2C | 10.3%
CC(C)c1ccc(NC(=O)NC2CCCCC2)cc1 | 52.6% (active)
c1ccc(-n2c(-c3ccco3)nnc2N2CCOCC2)cc1 | -4.7%
COc1cc(-c2nnc(COc3ccc4ccccc4c3)o2)cc(OC)c1OC | 36.9%
Cc1ccc(O)c(N=CC2=C(O)c3ccccc3C2=O)c1 | 52.6% (active)
COc1cc(NS(=O)(=O)c2ccc(C)cc2)c2ncccc2c1 | 69.8% (active)
O=C(CCN1C(=O)C2C3C=CC(C3)C2C1=O)NCc1cccnc1 (centres undefined) | -6.8%
CC1(C)CNC(=O)c2sc(NC(=O)CN3CCOCC3)nc2C1 | 0.1%

Compound | cytotoxicity
CCN(CC)c1ccc(NC(=O)c2cnc3ccccn3c2=O)c(C)c1 | 3.9%
O=c1oc2ccc3ccccc3c2cc1-c1nnc(-c2ccccc2)o1 | -4.9%
Nc1c(C(=O)NCCN2CCOCC2)c2nc3ccccc3nc2n1-c1ccc2c(c1)OCO2 | -10.7%
COc1ccc(OC)c2sc(N3CCN(c4ccccc4)CC3)nc12 | 15.9%
Cc1nc2cc(C(F)(F)F)ccc2n1C1CCN(CC(=O)N2CCOCC2)CC1 | -14.7%
CC[C@H](C)C(=O)O[C@H]1C[C@@H](C)C=C2C=C[C@H](C)[C@H](CC[C@@H]3C[C@@H](O)CC(=O)O3)[C@H]21 | 55.1% (active)
CC(C)(C)NC(=O)C1N(c2cccnc2)C(=O)C2C(C(=O)Nc3ccccc3)C3(C)C=CC21O3 (centres undefined) | -15.4%
CC(=O)c1c(C)[nH]c(C(=O)N2CCCCCC2)c1C | -5.8%
O=C(Cn1ncc2c(=O)oc3ccccc3c21)N1CCN(C(=O)c2ccco2)CC1 | 0.4%
CCOC(=O)c1sc2nc(NC(=O)C(C)(C)C)sc2c1C | 2.1%
COc1ccc(-c2nc(-c3cccs3)c(-c3cccs3)[nH]2)cc1O | 76.5% (active)
O=C(NCC1CCCO1)c1sc(=S)n2c1[nH]c(=O)c1ccc(C(=O)N3CCCCC3)cc12 (centres undefined) | 5.2%
c1coc(CNc2ncnc3sc4c(c23)CCCCC4)c1 | -13.4%
Cc1ccc(O)c(Sc2cc(C)ccc2O)c1 | 65.2% (active)
O=C(COc1ccccc1)Nc1nc2ccccc2[nH]1 | -1.5%
O=C(NCC(F)(F)F)Nc1nnc(C(F)(F)F)s1 | 12.5%
COC(=O)c1cn(NC(=O)c2cccc(N(C)C)c2)c(=O)c2ccccc12 | -1.6%
COc1ccc(NC(=O)CSc2nnc(-c3ccccc3)n2Cc2ccco2)c(OC)c1 | -5.5%
Cn1c(=O)c2c(nc(CN3CCN(c4ccc(F)cc4)CC3)n2CCN2CCOCC2)n(C)c1=O | -4.6%
COC(=O)COc1ccc(NC(=O)C2CCCO2)cc1 (centres undefined) | -3%
Cc1ccc(-c2nn3c(C)nnc3s2)cc1NC(=O)c1ccc(Br)o1 | -0.3%
O=C(OC1CCCCC1)c1ccc(NC(=O)c2ccco2)cc1 | 74.9% (active)
COc1ccc(CCN(Cc2cc3cc4c(cc3[nH]c2=O)OCO4)C(C)=O)cc1OC | -1.5%
Cc1cc(Nc2cccc(C)c2C)n2nc(C)nc2n1 | 9%
COc1ccc(-c2onc(C)c2-c2ccccc2)c(O)c1 | 15.1%
O=c1c(C=NCCCn2ccnc2)c(-c2ccccc2)[nH]n1-c1nc2ccccc2s1 | 63.3% (active)
